Compounds with a hit are over-represented: about 2.6% of the library has one in this group of screens.
Cruzain inh noDet – inhibitors of Trypanosoma cruzi cruzain without detergent; P25779; purified cruzain, Z-FR-AMC fluorescence, no detergent; Potency, µM, for the others: max response, negative = inhibition, actives largely listed as inhibitors; actives 2.3% (n = 200,000); AID 1476;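 further: plate controls were enzyme without inhibitor for no effect and buffer without enzyme for full effect; nearly all actives have a fitted effect of over 40% in size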
Target sequence (P25779 123-467 limits assumed): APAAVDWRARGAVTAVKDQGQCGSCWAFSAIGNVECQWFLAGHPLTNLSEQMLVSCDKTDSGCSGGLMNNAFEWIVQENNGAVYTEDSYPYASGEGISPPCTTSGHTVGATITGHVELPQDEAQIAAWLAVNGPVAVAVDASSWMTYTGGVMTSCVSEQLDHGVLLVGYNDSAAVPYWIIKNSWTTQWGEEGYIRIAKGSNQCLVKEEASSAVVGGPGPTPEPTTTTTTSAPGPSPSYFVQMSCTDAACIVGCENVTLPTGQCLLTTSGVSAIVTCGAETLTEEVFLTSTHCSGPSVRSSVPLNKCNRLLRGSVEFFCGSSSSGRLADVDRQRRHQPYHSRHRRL
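Purified cruzain at 1.5 nM, pre-incubated 15 min with compound at room temperature in 100 mM sodium acetate pH 5.5, 5 mM DTT, 0.00005% Triton X-100. Reaction started with 2 uM Z-FR-AMC; AMC fluorescence increase over 60 s gives rate.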
Cruzain inh Det – blocks cruzain activity in presence of Triton detergent; AID 1478; P25779; actives 0.43% (n = 200,000); Potency, µM, for inactives: max response, negative = inhibition, most hits filed as inhibitors; purified cruzain, Z-FR-AMC fluorescence, 0.01% Triton;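 further: plate controls were neutral wells for no effect and buffer without enzyme for full effect; nearly all actives have a fitted effect of over 40% in size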
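Purified cruzain (1.5 nM final) was preincubated with compounds for 15 min at room temperature in 100 mM sodium acetate pH 5.5, 5 mM DTT, 0.01% Triton X-100. Reaction started with 2 uM Z-FR-AMC; AMC fluorescence change over 60 s gave activity.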
Numbers without * were called inactive; ? = inconclusive. The call rests on the fitted dose curve; in most records, active means well fitted curve in the direction sought with a large enough effect; inconclusive means small, poorly fitted or top-dose-only effect, or another doubt; inactive means no such curve, though single readings can be large; an effect the other way counts as inactive or inconclusive. Potency means the concentration at half of the fitted maximal effect.

SMILES	Cruzain inh noDet	Cruzain inh Det
COc1cc(Cl)c(NC(=O)c2cc3ccccn3n2)c(OC)c1	0%	-7%
O=C(Nc1nc(-c2ccc(S(=O)(=O)N3CCOCC3)cc2)cs1)c1ccccc1	-15%	-6%
CC(C)NC(=O)CSc1nc(-c2cccs2)cc(-c2ccccc2)c1C#N	20µM*	-7%
Cc1cc(Oc2ccc(-c3nnc(-c4ccccc4)o3)cc2[N+](=O)[O-])ccc1Cl	13µM*	0%
C=CCOC(=O)N[C@H](C[N+](=O)[O-])c1ccccc1	3%	2%
COc1cccc(-c2nn(-c3ccccc3)cc2/C=C\C(=O)c2cccs2)c1	13µM*	3%
COc1ccccc1/C=C/C1=NC(=C\C=C/c2ccccc2)/C(=O)O1	25µM*	-15%
CC(=O)c1cc(-c2ccccc2)n(CCC(=O)NCc2ccc(C)cc2)c1C	-1%	-4%
CCOC(=O)NC(=O)CSc1nnnn1-c1ccc(Cl)cc1	8%	-4%
COc1cc(/C=N/NC(=O)COc2c(C)cc([N+](=O)[O-])cc2C)ccc1OC(=O)c1ccccc1Br	10µM*	-5%
Cc1sc(NC(=O)c2cc3ccccc3oc2=O)c(C(=O)OC(C)C)c1-c1ccccc1	3.2µM*	-1%
Cc1cc(N)ccc1-n1c(C)ccc1C	-2%	-5%
COc1ccc(-n2c(C)nn(C)c2=O)cc1	-3%	11%
CCCCC/C=C\C/C=C\C/C=C\CCCCCCC(=O)NCC(=O)O	4%	-7%
CCOC(=O)C1CCCN(C(=O)c2nn(-c3ccc(C)cc3)c(=O)c3c2c2ccccc2n3C)C1 (stereo unspecified)	0%	-1%
Cc1cc(NC(=O)CSc2nc3c(sc4ccccc43)c(=O)n2CCCN2CCOCC2)n[nH]1	-22%	-13%
CCC(=O)Nc1nc(C)c(-c2csc(Nc3ccc(S(=O)(=O)Nc4cc(C)on4)cc3)n2)s1	-18%	-1%
Cc1cc(C)cc(OCC(=O)Nc2ccc(N3CCCC3)cc2)c1	4µM*	?
O=C(Nc1nc(-c2ccc3c(c2)Cc2ccccc2-3)cs1)c1ccccc1	20µM*	0%
Cc1cccc(NC(=O)Cn2c(=O)n(CCc3c[nH]c4ccccc34)c(=O)c3cccnc32)c1	25µM*	-2%
O=C(O)CN1CCN(CC(=O)O)CC(=O)[O][Hg][O]C(=O)C1	3%	14%
Cc1cc(C)nc(SCC(=O)N/N=C\C(Br)=C\c2ccccc2)n1	6%	-7%
COc1ccc(CNc2ncnc3ccc(-c4c(C)noc4C)cc23)c(OC)c1	-4%	-3%
COc1cc(C2C=C(C34CC5CC(CC(C5)C3)C4)NC(=S)N2)cc(OC)c1OC (stereo unspecified)	?	1%
C=C(C)C(=O)/C=C/c1ccc(C(F)(F)F)cc1	0%	2%
SMILES	Cruzain inh noDet	Cruzain inh Det
Cc1ccc2nc(/C(C#N)=C/c3ccc(-c4cccc([N+](=O)[O-])c4)o3)[nH]c2c1	?	-19%
CC[C@@H]1C(c2ccc(F)cc2)=NN(c2ccc(Br)cc2)[C@H]1C(=O)N1CCOC1=O	?	-6%
O=S(=O)(c1ccc(Cl)cc1)c1nc(-c2ccccc2F)oc1NCc1ccccc1	-10%	-2%
CCN(CC)S(=O)(=O)c1cc([N+](=O)[O-])ccc1NNC(=O)Nc1ccc(F)cc1	-4%	-7%
O=C(CSc1cn(CC(=O)N2CCCCC2)c2ccccc12)NCc1ccc(F)cc1	7%	-4%
Cc1ccc(N2C(=O)CC2(C#N)c2ccc(OCc3ccccc3)cc2)cc1 (stereo unspecified)	-18%	2%
Cc1ccc(NS(=O)(=O)c2cc(NC(=O)c3cc4c(s3)CCCC4)ccc2C)c(C)c1	32µM*	0%
COc1ccc(NC(=O)CCC(=O)OC(C(=O)c2ccccc2)c2ccccc2)cc1 (stereo unspecified)	-8%	-12%
c1ccc(-c2ccc(Oc3cc(N4CCOCC4)nc(-c4ccccc4)n3)cc2)cc1	10µM*	4%
COc1ccc(N(CC(=O)Nc2ccc3c(c2)OCO3)S(=O)(=O)c2ccc(F)cc2)cc1	20µM*	-5%
Cc1ccc(-c2nnc(Nc3cccc(Br)c3)c3ccccc23)cc1S(=O)(=O)N1CCCCC1	6.3µM*	-3%
Cc1ccc(-c2cc(NC(=O)C(C)Oc3ccc(C)c(C)c3)on2)cc1 (stereo unspecified)	?	6%
COc1ccc(N2CCC(CNC(=S)Nc3cccc(OC)c3)C2)cc1 (stereo unspecified)	32µM*	-8%
CCOC(=O)c1cc(-c2ccc(F)cc2)n(CCC(=O)Nc2cc(OC)cc(OC)c2)c1C	1%	-7%
Cc1sc(NC(=O)COc2ccccc2)c(C#N)c1-c1ccccc1	-18%	?
CNS(=O)(=O)c1cccc(C(=O)OCC(=O)/C=C2/N(C)c3ccccc3C2(C)C)c1	3%	-14%
CCOC(=O)c1ccc(N2C(=O)c3n[nH]c(-c4cccs4)c3C2c2cccc(F)c2)cc1 (stereo unspecified)	?	4%
C/C(=C\C(=O)Nc1nccs1)c1ccccc1	3%	-4%
Cc1ccc(SCC(=O)Nc2ccc(N3CCN(c4ccccc4)CC3)c(F)c2)cc1	10µM*	4%
COc1ccc(NC(=O)c2c(C)oc3ccc(O)c(CN4CCN(C)CC4)c23)cc1Cl	-10%	-4%
COc1ccccc1/C=C/c1nc(C#N)c(NCC(C)C)o1	27%	7%
Nc1ccc(O)c(-c2nc3ccccc3s2)c1	3.2µM*	-24%
CCOC(=O)c1c(NC(=O)c2nc(S(C)(=O)=O)ncc2Cl)sc(C(C)=O)c1C	-21%	-3%
O=S(=O)(O)c1cc(S(=O)(=O)O)c2c(N=Nc3cccc4ccccc34)c(O)ccc2c1	22%	3%
O=C(CN1C(=O)CCSc2ccccc21)Nc1ccc(C(F)(F)F)cc1	-13%	0%
SMILES	Cruzain inh noDet	Cruzain inh Det
COc1cc2c(cc1NC(=O)c1ccncc1)oc1ccccc12	?	-9%
C[C@H]1C[C@]2(O[C@@H]2C)C(=O)O[C@@H]2CCN(C)C/C=C(/COC(=O)[C@]1(C)O)C2=O	2%	0%
COc1ccc(NC(=O)c2oc3ccccc3c2NC(=O)c2cc3ccccc3o2)cc1	?	-1%
CCOC(=O)c1sc(NC(=O)/C=C/c2ccccc2)nc1C	25µM*	-1%
Cc1ccc(C2C(/C=C3/SC(=S)NC3=O)=C(c3cccs3)Oc3ccccc32)cc1 (stereo unspecified)	7.9µM*	-2%
CC(C)[C@H](NC(=O)OCc1ccccc1)C(=O)OCC(=O)Nc1c(F)cccc1F	?	14µM*
CC(C)[C@H](NC(=O)OCc1ccccc1)C(=O)N[C@H](C=O)Cc1ccccc1	0.032µM*	0.032µM*
Cc1cccc2cc(CN(Cc3cccs3)Cc3nnnn3Cc3ccccc3)c(=O)[nH]c12	0%	-1%
COc1cccc([C@@H]2Oc3ccc(Br)cc3C[C@H]2OC(=O)Nc2ccc(OC(F)F)cc2)c1	?	2%
Cc1ccc(-c2csc(N(Cc3ccccc3)C(=O)COc3ccccc3)n2)cc1	7.9µM*	6%
Cc1ccc(-c2nc(-c3nccc4ccccc34)oc2-c2ccccc2)cc1	-4%	0%
Cc1ccc(S(=O)(=O)N(CC(=O)N=Nc2c(O)[nH]c3ccccc23)c2cccc(C)c2)cc1	-22%	-1%
COc1ccc(-n2c(=S)[nH]c3cc(C(=O)Nc4ccc(OC)c(OC)c4)ccc3c2=O)cc1	-2%	3%
Cc1cc(C)nc(Nc2ccc(N3CCOCC3)cc2)n1	?	0%
COc1ccc(C(C(=O)NC2CCCCC2)N(C(=O)CCl)c2ccc(Cl)cc2)cc1 (stereo unspecified)	?	2%
COc1cccc(NS(=O)(=O)c2ccc3[nH]cc(C(=O)NCCc4ccccc4)c(=O)c3c2)c1	13µM*	-2%

Screening data from PubChem.
